# Shown are actives, neighbours in structure and some others; about 4.7% of the full set was active somewhere.
# tim23-1 inh: inhibits growth of tim23-1 mutant yeast. S. cerevisiae tim23-1 growth, BacTiter-Glo luminescence, 24 h. 1.3% of 330,000 active. AID 463212. inhibition, % at 20 µM;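 active = growth inhibition of the mutant yeast at or above 50%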;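 also: temperature-sensitive mutant grown at 25 °C; plate controls were DMSO-treated mutant yeast for no effect and medium wells lacking yeast for full effect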
# Calb FLC: affects C. albicans growth with fluconazole; C. albicans CaCi-2 (fluconazole-resistant clinical isolate) + fluconazole, Alamar Blue growth, 48 h; 0.57% of 300,000 active; AID 1979; growth inhibition, % (no concentration beside the values);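 active = growth inhibition above about 58% in most replicates, limit read from the data, passing the limit was not always enough; inconclusive = exactly half the replicates above a set limit; inactive = most replicates below a set limit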;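 also: all wells also contain fluconazole at 8 µg/ml as a sub-toxic cotreatment; 0% = median of DMSO wells and 100% = median of geldanamycin control wells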
# TIM10 inh: TIM10 yeast growth inhibition; AID 463195; S. cerevisiae TIM10 strain growth, BacTiter-Glo luminescence, 24 h; inhibition, % at 10 µM; 1.4% of 330,000 active;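 active = inhibition of 40% or more at the single tested concentration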;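 also: wild-type TIM10 isogenic control strain grown at permissive 25 °C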
# SKKanGAS inh: blocks kanamycin growth of S. pyogenes SKKanGAS strain; BacTiter-Glo, 6 h; 1.3% of 300,000 active; inhibition, % at 7.5 µM;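 active = mean replicate score, as percent of positive control median, at least 50; inconclusive = mean below 50 but one replicate at or above 50; inactive = mean and every replicate below 50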;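 also: strain carries kanamycin resistance gene driven by streptokinase promoter and grows in 40 µg/ml kanamycin; loss of luminescence reflects streptokinase promoter inhibition or plain growth inhibition; 0% = median of DMSO wells and 100% = positive control at its reference dose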
# tim10-1 inh: growth inhibitors of tim10-1 mutant yeast; S. cerevisiae tim10-1 ts strain growth, BacTiter-Glo, 24 h; inhibition, % at 20 µM; 2.2% of 330,000 active;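 active = inhibition of at least 40%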;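 also: mutant grown at 25 °C; 0% = DMSO wells with yeast and 100% = wells holding no yeast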
# PfHsp90 set2: inhibits growth of yeast expressing Plasmodium falciparum Hsp90. 0.32% of 310,000 active. inhibition, % at 9.4 µM. S. cerevisiae expressing PfHsp90, BacTiter-Glo ATP, 48 h; yeast lacking PDR1 and PDR3 efflux regulators;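 active = every replicate shows inhibition above about 80%, whatever the replicate mean, limit read from the data; inconclusive = mean inhibition reaches the set limit but some replicate falls short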;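 also: 0% = DMSO neutral controls and 100% = 20 µM radicicol positive controls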
# tim10-1 conf: confirmation of tim10-1 mutant yeast growth inhibitors | shares compounds with tim10-1 inh | S. cerevisiae tim10-1 ts strain growth, BacTiter-Glo, 24 h | inhibition, % at 20 µM | 56% of 7,400 active | AID 463213;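 active = inhibition of yeast growth at or above a set limit in either of two repeat tests at 20 µM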;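 also: tim10-1 mutant grown at permissive 25 °C to find synthetic lethal compounds; 0% = DMSO yeast wells and 100% = medium wells without yeast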
# * = called active by the depositor; ? = inconclusive; · = no result shown.
SMILES,tim23-1 inh,Calb FLC,TIM10 inh,SKKanGAS inh,tim10-1 inh,PfHsp90 set2,tim10-1 conf
CC(C)(C)C(=O)CSc1ccc(S(=O)(=O)N2CCN(Cc3ccccc3)CC2)cn1,39,·,24,·,42*,0,36*
O=C(Nc1ccc(Cl)cc1)C1CCCN(c2ncnc3c2nc2n3CCCCC2)C1 (stereo unspecified),41,6,4,15,53*,-13,12
COc1cc(NC(=O)c2cc3ccccc3cc2O)c(OC)cc1Cl,-4,-6,-4,17,-24,-6,·
N#Cc1ccccc1NC(=O)CSc1nnc(-c2ccccc2O)n1-c1ccccc1,23,-1,12,6,42*,·,16
O=C(O)c1ccc(Cl)c2c1C1C=CCC1C(c1ccccn1)N2 (stereo unspecified),28,2,0,0,43*,·,12
CCCCCCCCC(=O)O,43,0,12,10,45*,·,2
CCN1C=C(C(=O)c2ccccc2)C(=O)CC1,·,·,·,·,·,-19,·
Cc1ccn2c(NC3CCCC3)c(-c3cccs3)nc2c1,33,-2,21,-1,46*,-13,31*
CC(C)NC(=O)/C(C#N)=C/c1ccc2c(c1)OCCO2,30,13,11,0,43*,4,34*
CC(=O)c1sc(N/N=C\c2c(O)ccc3ccccc23)nc1C,23,5,10,50*,42*,11,-10
COCCn1c(-c2ccccc2)csc1=Nc1cccnc1,30,0,4,-2,12,-82,·
COc1ccc(N2CCN(C(=O)c3oc4ccccc4c3NC(=O)Cc3ccc(OC)c(OC)c3)CC2)cc1,6,6,13,5,15,8,·
COCC(=O)Nc1nnc(-c2ccc(C(C)(C)C)cc2)s1,48,13,27,16,33,-7,·
CC1=CC(C)(C)Nc2ccc(OC(=O)CN3C(=O)c4ccccc4C3=O)cc21,42,-5,16,-2,47*,15,32*
CCOc1cc(/C=N/NC(=O)c2c(-c3ccccc3)noc2C)ccc1O,6,21,12,-13,22,-34,·
O=C(O)c1ccccc1-c1cc2ccccc2[nH]1,-3,7,-11,-3,-21,-13,·
O=C(N/N=C/C=C/c1ccc([N+](=O)[O-])cc1)C1COc2ccccc2O1 (stereo unspecified),35,-47,19,-1,51*,-8,37*
COCCNC(=O)C(c1ccc(F)cc1)N(Cc1cccs1)C(=O)CCC(=O)Nc1ccccn1 (stereo unspecified),7,17,12,-5,20,-4,·
O=C(NNC(=S)NC1CCCCC1)c1sc2ccccc2c1Cl,46,-1,25,-4,50*,-34,32
COc1ccc(CNC(=O)CN2C(=O)COc3ccc(S(=O)(=O)N4CCCC4)cc32)cc1,6,-18,-10,1,9,16,·
CCCn1c(CC)nc([N+](=O)[O-])c1S(=O)(=O)c1ccccc1,40,-40,38,11,54*,16,43*
CCNCCC(=O)N1c2ccccc2Sc2ccc(C(F)(F)F)cc21,2,-15,1,-2,10,9,·
Cc1cccc(OCC(=O)Nc2nccs2)c1C,24,-2,21,12,42*,-9,25
Cc1ccc(Cl)c(OCC(=O)NC2CCN(Cc3ccccc3)CC2)c1,-2,0,-25,-2,68*,·,-49
CNc1ccc(Br)cc(C(=O)/C=C/c2cccc(OC)c2OC)c1=O,33,-3,20,7,42*,0,34*
CC1CN(S(=O)(=O)c2ccc(CN3C(=O)c4cccnc4C3=O)s2)c2ccccc2O1 (stereo unspecified),22,-13,10,-6,31,2,·
CCC(=O)Nc1nc2ccc3nc(C)sc3c2s1,21,11,23,-4,48*,14,23
COCCn1c(COc2cccc(OC)c2)nnc1SCC(=O)NC1CCCC1,-10,2,-6,-5,-3,31,·
